Some test systems named below: HCT-15 colon; HT29 colon; SNB-75 CNS; SNB-19 CNS; U251 CNS; PC-3 prostate; UACC-62 melanoma; LOX IMVI melanoma; SK-MEL-28 melanoma; SK-MEL-5 melanoma.
What all share (experiment): NCI-60 one-dose screen, 48 h (100 = growth as untreated, 0 = no growth, -100 = all killed)
Holding throughout (details): 10 µM unless noted

This is part of a sample that, as a whole, favours compounds with a hit. Of some 83,000 tested, about 20% had one in any assay.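 Compound tested at a single concentration for 48 hours in 96-well plates; a percent growth value below 10 was scored as active.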 A number with no mark means an inactive call. Active and inactive are the calls of the source.

On to `CCOC(=O)Nc1ccc(-c2nc(-c3cccc(OCCN4CCOCC4)c3)c(-c3ccnc(Br)c3)[nH]2)cc1`, for which the growth in the assay with HCT-15 colon was 11%; with HT29 colon, 8.48% (active); in the assay on SNB-75 CNS it was 3.74% (active); with SNB-19 CNS, 50.6%; with U251 CNS, 26.5%; in the assay on PC-3 prostate, 26.2%. For the same compound, the growth in the assay with UACC-62 melanoma is 32.9%; in the assay with LOX IMVI melanoma, 14.1%; with SK-MEL-28 melanoma it was 30.6%.

For `COc1ccc(C2=Nn3c(nnc3-c3cc(Cl)cc(Cl)c3Cl)SC2)cc1`, the growth was 12.1% in the assay on HCT-15 colon; -28.8% (active) in the assay on HT29 colon; 22.7% in the assay with SNB-75 CNS; 14.3% in the assay on SNB-19 CNS; 18.5% in the assay on U251 CNS; 18.1% with PC-3 prostate. Besides, the growth in the assay with UACC-62 melanoma was 41.1%; in the assay with LOX IMVI melanoma, 23.7%; in the assay with SK-MEL-28 melanoma it was 47.7%.

Consider `COc1cc(/C=C/C(=O)/C=C/c2cc(OC)c3c(c2OC)OCO3)c(OC)c2c1OCO2`, for which the growth with HCT-15 colon is 31.9%; in the assay on HT29 colon it was 68.5%; with SNB-75 CNS, 33.4%; with SNB-19 CNS, 55.4%; in the assay with U251 CNS, 11.5%; in the assay on PC-3 prostate, 41%. The growth in the assay on SK-MEL-5 melanoma was 45.1%; in the assay with UACC-62 melanoma, 25.5%; in the assay on SK-MEL-28 melanoma, 55.6%.

Turning to `COC1=C(C)C(=O)c2c(c(CCCl)c3n2CCC3O)C1=O` (stereo not given), the growth is 2.73% (active) with HCT-15 colon; -4.05% (active) in the assay on HT29 colon; -45.3% (active) in the assay on SNB-75 CNS; 2.57% (active) with SNB-19 CNS; -3.61% (active) with U251 CNS; -2.49% (active) with PC-3 prostate. In addition, the growth was -51% (active) in the assay on SK-MEL-5 melanoma, -23.5% (active) with LOX IMVI melanoma and -27.7% (active) in the assay with SK-MEL-28 melanoma.

For `COc1ccc(OC)c(/C=C/c2nnc(Nc3ccccc3)o2)c1`, the growth was 90.5% with HCT-15 colon; 93.6% in the assay with HT29 colon; 82.1% in the assay on SNB-75 CNS; 96.9% in the assay with SNB-19 CNS; 98% with U251 CNS; 93.8% with PC-3 prostate. For the same compound, the growth was 90% in the assay on SK-MEL-5 melanoma, 99.5% with LOX IMVI melanoma and 108% with SK-MEL-28 melanoma.

As for `C/C(=C(/c1ccccc1)c1ccc(N2C(=O)c3cccc4c(N5CCN(C)CC5)ccc(c34)C2=O)cc1)c1ccccc1`, the growth was 56.8% in the assay with HCT-15 colon; 24.8% in the assay on HT29 colon; 98.1% with SNB-75 CNS; 88.9% with SNB-19 CNS; 75.4% in the assay on U251 CNS; 61.4% with PC-3 prostate. Moreover, the growth with SK-MEL-5 melanoma was 76.3%; in the assay with UACC-62 melanoma, 73.5%; in the assay with SK-MEL-28 melanoma it was 88.4%.

As to `COc1cc(C(=O)/C=C/c2c(Cl)nc3sccn23)cc(OC)c1OC`, the growth is 59.4% in the assay with HCT-15 colon; 67.5% in the assay with HT29 colon; 70.9% with SNB-75 CNS; 83% with SNB-19 CNS; 77.4% in the assay on U251 CNS; 70.5% in the assay on PC-3 prostate. Besides, the growth with SK-MEL-5 melanoma was 86.4%; with LOX IMVI melanoma, 63.8%; in the assay with SK-MEL-28 melanoma, 93.6%.

As to `CCn1cnc2c1c(=O)[nH]c(=O)n2CC1CCC(CNS(=O)(=O)c2ccc(OC3CCOCC3)c(F)c2)CC1` (stereo not given), the growth in the assay with HCT-15 colon is 86.6%; in the assay with HT29 colon, 37.8%; in the assay on SNB-75 CNS it was 7.93% (active); in the assay on SNB-19 CNS it was 59%; in the assay with U251 CNS, 67.9%; in the assay with PC-3 prostate, 45.9%. The growth with SK-MEL-5 melanoma is 60.1%; with UACC-62 melanoma, 24.1%; with SK-MEL-28 melanoma it was 64.1%.

Take `O=C1CCC/C=C\C[C@H]2C=CC(=O)/C2=C/C[C@H](CCc2cccc(C(F)(F)F)c2)O1`: the growth is -10.8% (active) with HCT-15 colon; -31.9% (active) in the assay with HT29 colon; 15.2% in the assay on SNB-75 CNS; -17.1% (active) with SNB-19 CNS; -93% (active) with U251 CNS; -20.7% (active) in the assay on PC-3 prostate. Besides, the growth is -82.8% (active) with SK-MEL-5 melanoma, -45.9% (active) in the assay with UACC-62 melanoma and -39.5% (active) with SK-MEL-28 melanoma.

As to `COc1ccc(-c2nc(NN)c3c(C)nn(-c4ccc(F)cc4)c3n2)cc1`, the growth with HCT-15 colon was 31.2%; with HT29 colon, 7.11% (active); in the assay with SNB-75 CNS, 23.3%; in the assay with SNB-19 CNS, 35.1%; in the assay on U251 CNS it was 27.1%; in the assay with PC-3 prostate, 42.3%. For the same compound, the growth is 40.7% in the assay on SK-MEL-5 melanoma, 41.9% in the assay with LOX IMVI melanoma and 61.4% with SK-MEL-28 melanoma.

For `O=c1ccc(N=Nc2ccccc2)ccc1Cl`, the growth is 2.07% (active) in the assay with HCT-15 colon; 27.5% in the assay on HT29 colon; 74.5% in the assay with SNB-75 CNS; 81.8% in the assay with SNB-19 CNS; 54.4% in the assay on U251 CNS; 56.2% with PC-3 prostate. Besides, the growth in the assay on SK-MEL-5 melanoma is 55.5%; in the assay on UACC-62 melanoma it was 55.7%; with SK-MEL-28 melanoma, 92.5%.

As for `Cc1cccc(NCc2cn(-c3ccc(C(=O)O)cc3)nc2-c2ccc(C(=O)O)cc2)n1`, the growth is 107% in the assay with HCT-15 colon; 107% in the assay with HT29 colon; 87.4% with SNB-75 CNS; 104% with SNB-19 CNS; 108% with U251 CNS; 103% with PC-3 prostate. Besides, the figures for the growth in the assay on SK-MEL-5 melanoma, in the assay on LOX IMVI melanoma and with SK-MEL-28 melanoma were 103%, 100% and 104%, respectively.

On to `Cc1ccc(-c2nc(N3CCN(CC(=O)Nc4ccc(Cl)c(C(F)(F)F)c4)CC3)c3ccccc3n2)cc1`, for which the growth in the assay on HCT-15 colon was 79.1%; in the assay with HT29 colon, 89.8%; in the assay with SNB-75 CNS, 81.2%; with SNB-19 CNS, 98.8%; with U251 CNS it was 93.2%; in the assay with PC-3 prostate it was 79.1%. Also, the growth in the assay with SK-MEL-5 melanoma is 103%; in the assay on LOX IMVI melanoma, 92.1%; in the assay with SK-MEL-28 melanoma it was 105%.

Turning to `CCCCn1c(=O)c(-c2cc(-c3ccc(Cl)cc3)nc(-c3ccc(Cl)cc3)c2)cc2cc(C)ccc21`, the growth is 101% in the assay on HCT-15 colon; 101% in the assay on HT29 colon; 98.5% in the assay with SNB-75 CNS; 98.8% in the assay with SNB-19 CNS; 106% in the assay with U251 CNS; 97.2% with PC-3 prostate. The growth in the assay with SK-MEL-5 melanoma is 104%; in the assay on SK-MEL-28 melanoma, 107%.

Turning to `COc1ccc2sc3c(NCCCNCCO)nc4ccccc4c3c(=O)c2c1`, the growth with HCT-15 colon was 44%; in the assay on HT29 colon, -39.2% (active); with SNB-75 CNS, 65.9%; in the assay on SNB-19 CNS, 66.8%; with U251 CNS, 32.2%; with PC-3 prostate it was 62.3%. The growth with SK-MEL-5 melanoma was 81.4%; with LOX IMVI melanoma it was -99.1% (active); in the assay on SK-MEL-28 melanoma, 70.6%.

On to `O=C1CCC(C(=O)NCCNCCNC(=O)C2CCC(=O)N2)N1` (stereo not given), for which the growth in the assay with HCT-15 colon was 99.8%; in the assay on HT29 colon, 89.8%; in the assay on SNB-75 CNS, 101%; with SNB-19 CNS, 98.3%; with U251 CNS it was 97.7%; in the assay on PC-3 prostate, 78.5%. The growth was 91.3% with SK-MEL-5 melanoma, 99.4% in the assay on UACC-62 melanoma and 112% with SK-MEL-28 melanoma.

`O=C(COc1ccc(/C=C2\Cc3ccc(Cl)cc3C2=O)cc1)Nc1nc2ccccc2s1`: the growth with HCT-15 colon is 106%; in the assay with HT29 colon, 116%; in the assay with SNB-75 CNS, 88%; with SNB-19 CNS it was 98%; with U251 CNS, 97.8%; with PC-3 prostate, 92%. For the same compound, the growth with SK-MEL-5 melanoma is 105%; in the assay on LOX IMVI melanoma it was 72.8%; in the assay on SK-MEL-28 melanoma, 108%.

Turning to `CS(=O)(=O)N(c1cc(-c2ccc3ncnc(Nc4ccc(F)c(Cl)c4)c3c2)cnc1Cl)S(C)(=O)=O`, the growth was 29.5% in the assay with HCT-15 colon; 31.5% in the assay with HT29 colon; -4.86% (active) with SNB-75 CNS; 50% in the assay on SNB-19 CNS; 38.2% with U251 CNS; 34.8% in the assay with PC-3 prostate. For the same compound, the growth with SK-MEL-5 melanoma is 31.3%; with LOX IMVI melanoma it was 32.2%; in the assay with SK-MEL-28 melanoma, 23.5%.

For `CCOC(=O)c1sc2ncc(-c3ccc(OC)cc3)n2c1C`, the growth in the assay with HCT-15 colon was 90.2%; with HT29 colon, 102%; in the assay with SNB-75 CNS, 92%; in the assay with SNB-19 CNS it was 92.4%; in the assay on U251 CNS, 105%; in the assay on PC-3 prostate it was 92.1%. Besides, the growth in the assay with UACC-62 melanoma is 78.6%; with LOX IMVI melanoma, 93.4%; in the assay on SK-MEL-28 melanoma it was 106%.

The values are drawn from PubChem BioAssay (NCI).
